From paper PMC5540273 (PLoS ONE, 2017)

Assays:
Details in all cases: concentration: 1 μM, replicates: in singlicate; n = 1
[1] = system: T1, AMPK-alpha1
T1 construct: gene PRKAA1

[2] = system: T2, AMPK-alpha2
T2 construct: gene PRKAA2

[3] = system: ANKK1
[4] = system: T3, ARK5
T3 construct: gene NUAK1

[5] = system: T4, ASK1
T4 construct: gene MAP3K5

[6] = system: T5, ASK2
T5 construct: gene MAP3K6

[7] = system: AURKA
[8] = system: AURKB
[9] = system: AURKC
[10] = system: AXL
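Also: KINOMEscan kinase panel screen.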

Row | SMILES | %Inh [1] | %Inh [2] | %Inh [3] | %Inh [4] | %Inh [5] | %Inh [6] | %Inh [7] | %Inh [8] | %Inh [9] | %Inh [10]
1 | CCn1c(-c2c(N)noc2C)nc2cnccc21 [SB-737856] | 4% | 0% | 0% | 25% | 0% | 0% | 0% | 32% | 4% | 0%
2 | CS(=O)(=O)Cc1ccc(Nc2nccc(-c3c(-c4cccc(NC(=O)C5CCCCC5)c4)nn4ncccc34)n2)cc1 [GSK350559] | 2% | 2% | 0% | 0% | 0% | 34% | 9% | 15% | 49% | 18%
3 | O=C1NC(=O)C(c2ccc(Cl)cc2)=C1Nc1ccc(O)cc1 [SB-340867] | 0% | 0% | 0% | 0% | 0% | 0% | 0% | 9% | 0% | 18%
4 | Cc1ccc(NC(=O)Nc2ccc(Cl)c(C(F)(F)F)c2)cc1-c1ccc(C(=O)Nc2ccncc2)cc1 [GSK1398470] | 2% | 16% | 15% | 14% | 0% | 0% | 0% | 0% | 8% | 17%
5 | CNCc1ccc2nc(NC(=O)c3ccc(C(C)(C)C)cc3)cn2c1 | 0% | 13% | 40% | 0% | 21% | 0% | 8% | 22% | 25% | 15%
6 | COc1ccc(Nc2nccc(-c3ccc(NC(=O)c4cc5cc(F)ccc5[nH]4)cc3)n2)cc1 [GSK1229496] | 0% | 0% | 0% | 0% | 2% | 0% | 0% | 5% | 0% | 0%
7 | Fc1ccc(-c2nc3n(c2-c2ccncc2)CCS3)cc1 [GI98581] | 14% | 0% | 0% | 0% | 5% | 13% | 0% | 0% | 43% | 6%
8 | CS(=O)(=O)CCNCc1nc(-c2ccc3ncnc(Nc4ccc5c(cnn5Cc5ccccc5)c4)c3c2)cs1.Cl.Cl [GW569716] | 0% | 0% | 0% | 0% | 0% | 0% | 32% | 29% | 0% | 0%
9 | Fc1ccc(-c2nc[nH]c2-c2ccncc2)cc1 [SB-217360] | 5% | 0% | 0% | 0% | 0% | 0% | 8% | 33% | 0% | 0%
10 | FC(F)(F)c1ccccc1-c1cc(-c2c[nH]nc2-c2ccccn2)ccn1 [GW679396] | 0% | 25% | 0% | 0% | 10% | 0% | 44% | 0% | 16% | 0%
11 | Cc1ccc(NC(=O)c2ccc(Cl)cc2)cc1-c1ccc(C(=O)Nc2ccncc2)cc1 [GSK1398467] | 0% | 21% | 0% | 6% | 0% | 21% | 0% | 1% | 17% | 0%
12 | O=C1NC(=O)C(c2ccc(Cl)cc2)=C1Nc1cccc(Cl)c1 [SB-317651] | 0% | 0% | 0% | 0% | 3% | 0% | 0% | 35% | 0% | 20%
13 | COc1cccc(NC(=O)Nc2ccc(C)c(-c3ccc(C(=O)Nc4ccncc4)cc3)c2)c1 [GSK1398474] | 0% | 13% | 10% | 20% | 2% | 0% | 14% | 0% | 40% | 25%
14 | CSc1ccc(-c2nc3n(c2-c2ccncc2)CCC3)cc1 [SKF-105561] | 0% | 0% | 0% | 0% | 12% | 17% | 10% | 0% | 0% | 0%
15 | O=C(Nc1n[nH]c2nc(-c3cccs3)c(Br)cc12)C1CC1 [SB-735297] | 0% | 8% | 9% | 0% | 2% | 13% | 0% | 31% | 6% | 28%
16 | COc1ccc(-c2coc3ccc(-c4nnc(C)o4)cc23)cc1 | 0% | 3% | 0% | 0% | 0% | 10% | 0% | 18% | 0% | 0%
17 | COc1ccc(CSc2nnc(-c3ccc4ncsc4c3)o2)cc1C(F)(F)F | 0% | 13% | 0% | 10% | 0% | 4% | 0% | 13% | 0% | 0%

Row | SMILES | %Inh [1] | %Inh [2] | %Inh [3] | %Inh [4] | %Inh [5] | %Inh [6] | %Inh [7] | %Inh [8] | %Inh [9] | %Inh [10]
18 | COc1ccc(Nc2nccc(NCCNC(=O)Nc3cc(C)ccc3C)n2)cc1 [GSK1379899] | 0% | 0% | 0% | 0% | 0% | 0% | 0% | 14% | 36% | 4%
19 | Cn1cnc2c(N)ncnc21 [SKF-97623] | 5% | 0% | 0% | 0% | 0% | 0% | 5% | 0% | 0% | 10%
20 | O=c1cc(N2CCOCC2)nc2n(Cc3ccccc3F)ccn12 [GSK2297428] | 0% | 0% | 9% | 0% | 0% | 0% | 0% | 13% | 0% | 0%
21 | CCc1ccc(-c2ccc3c(c2)-c2n[nH]cc2S(=O)(=O)N3C)cc1 | 0% | 1% | 0% | 13% | 6% | 0% | 0% | 0% | 11% | 51%
22 | COc1cccc(CNC(=O)NC2CCN(c3ccnc(Nc4ccc(F)cc4)n3)C2)c1 (stereo not shown) [GSK1379723] | 0% | 12% | 0% | 24% | 0% | 9% | 11% | 37% | 49% | 6%
23 | CNc1nc(-c2ccc3c(N)n[nH]c3c2)cc(N2C[C@@H](C(=O)Nc3ccccc3)CC[C@H]2C)n1 [GSK2298859] | 0% | 0% | 1% | 25% | 0% | 12% | 12% | 16% | 43% | 8%
24 | Nc1nccc(-c2c(-c3ccc(F)cc3)ncn2C2CCN(Cc3ccccc3)CC2)n1 [SB-219980] | 0% | 3% | 59% | 15% | 0% | 0% | 21% | 22% | 0% | 9%
25 | Cc1ccccc1-c1cc(-c2c[nH]nc2-c2ccccn2)ccn1 [GW680061] | 1% | 0% | 0% | 0% | 0% | 14% | 0% | 4% | 6% | 0%
26 | COc1ccc(Nc2nccc(N3CCC(NC(=O)C(C)c4ccc(Cl)cc4)C3)n2)cc1 (stereo not shown) [GSK1379735] | 0% | 21% | 0% | 22% | 10% | 4% | 0% | 24% | 49% | 16%
27 | CCn1c(-c2ccccc2)nc2cnccc21 [SB-733416] | 0% | 0% | 0% | 8% | 28% | 17% | 0% | 0% | 30% | 10%
28 | CC(=O)c1c(C)c2cnc(Nc3ccn(C)n3)nc2n(C2CCCC2)c1=O | 20% | 0% | 0% | 0% | 0% | 0% | 4% | 0% | 0% | 0%
29 | CCCCc1nn2ncccc2c1-c1ccnc(NC2CC2)n1 [GW684374] | 0% | 0% | 8% | 12% | 0% | 0% | 30% | 12% | 38% | 0%
30 | COC(=O)c1cccc(NC(=O)NC2CCN(c3ccnc(Nc4ccc(F)cc4)n3)C2)c1 (stereo not shown) [GSK1379725] | 0% | 0% | 0% | 0% | 0% | 1% | 0% | 39% | 34% | 6%
31 | NS(=O)(=O)c1cccc(N/C=C2\C(=O)Nc3ccc(S(=O)(=O)Cc4c(Cl)cccc4Cl)cc32)c1 [GSK398099] | 0% | 0% | 0% | 0% | 3% | 0% | 26% | 30% | 0% | 0%
32 | COc1nccc(-c2c(-c3ccc(F)cc3)ncn2CCCN2CCOCC2)n1 [SB-282852] | 77% | 0% | 0% | 0% | 0% | 0% | 23% | 42% | 0% | 0%
33 | CN1c2ccc(-c3ccc(C(N)=O)cc3)cc2-c2[nH]ncc2S1(=O)=O | 0% | 0% | 0% | 0% | 0% | 0% | 0% | 21% | 0% | 5%
34 | COc1ccc(CSc2nnc(-c3ccc4nccn4c3)o2)cc1C(F)(F)F | 3% | 9% | 0% | 9% | 0% | 44% | 0% | 22% | 15% | 20%
